Source: PubChem BioAssay AID1347165 (National Center for Advancing Translational Sciences (NCATS), 2019)
Screen size: about 220,000 compounds; about 5,700 (2.6%) were called active. Not shown: some 18% with an inconclusive outcome. Calls follow the shape of the dose curve; as a rule, active = well fitted inhibition curve with a large enough effect; inconclusive = small, poorly fitted or top-dose-only effect; inactive = no such curve, though single readings can be large or run the other way. Shown is part of a subset that was picked to be rich in actives.

What follows are molecules tested against Lysine-specific demethylase 5B (Homo sapiens) (UniProt Q9UGL1) (assay: Primary screen for KDM5B Histone Demethylases FDH-coupled qHTS). Settings: FDH-coupled NADH fluorescence (FDH is formaldehyde dehydrogenase); series mostly up to 57.7 µM; activity change, negative = inhibition: at the top concentration.
Sequence of Lysine-specific demethylase 5B (Homo sapiens) (Q9UGL1 whole entry, looked up): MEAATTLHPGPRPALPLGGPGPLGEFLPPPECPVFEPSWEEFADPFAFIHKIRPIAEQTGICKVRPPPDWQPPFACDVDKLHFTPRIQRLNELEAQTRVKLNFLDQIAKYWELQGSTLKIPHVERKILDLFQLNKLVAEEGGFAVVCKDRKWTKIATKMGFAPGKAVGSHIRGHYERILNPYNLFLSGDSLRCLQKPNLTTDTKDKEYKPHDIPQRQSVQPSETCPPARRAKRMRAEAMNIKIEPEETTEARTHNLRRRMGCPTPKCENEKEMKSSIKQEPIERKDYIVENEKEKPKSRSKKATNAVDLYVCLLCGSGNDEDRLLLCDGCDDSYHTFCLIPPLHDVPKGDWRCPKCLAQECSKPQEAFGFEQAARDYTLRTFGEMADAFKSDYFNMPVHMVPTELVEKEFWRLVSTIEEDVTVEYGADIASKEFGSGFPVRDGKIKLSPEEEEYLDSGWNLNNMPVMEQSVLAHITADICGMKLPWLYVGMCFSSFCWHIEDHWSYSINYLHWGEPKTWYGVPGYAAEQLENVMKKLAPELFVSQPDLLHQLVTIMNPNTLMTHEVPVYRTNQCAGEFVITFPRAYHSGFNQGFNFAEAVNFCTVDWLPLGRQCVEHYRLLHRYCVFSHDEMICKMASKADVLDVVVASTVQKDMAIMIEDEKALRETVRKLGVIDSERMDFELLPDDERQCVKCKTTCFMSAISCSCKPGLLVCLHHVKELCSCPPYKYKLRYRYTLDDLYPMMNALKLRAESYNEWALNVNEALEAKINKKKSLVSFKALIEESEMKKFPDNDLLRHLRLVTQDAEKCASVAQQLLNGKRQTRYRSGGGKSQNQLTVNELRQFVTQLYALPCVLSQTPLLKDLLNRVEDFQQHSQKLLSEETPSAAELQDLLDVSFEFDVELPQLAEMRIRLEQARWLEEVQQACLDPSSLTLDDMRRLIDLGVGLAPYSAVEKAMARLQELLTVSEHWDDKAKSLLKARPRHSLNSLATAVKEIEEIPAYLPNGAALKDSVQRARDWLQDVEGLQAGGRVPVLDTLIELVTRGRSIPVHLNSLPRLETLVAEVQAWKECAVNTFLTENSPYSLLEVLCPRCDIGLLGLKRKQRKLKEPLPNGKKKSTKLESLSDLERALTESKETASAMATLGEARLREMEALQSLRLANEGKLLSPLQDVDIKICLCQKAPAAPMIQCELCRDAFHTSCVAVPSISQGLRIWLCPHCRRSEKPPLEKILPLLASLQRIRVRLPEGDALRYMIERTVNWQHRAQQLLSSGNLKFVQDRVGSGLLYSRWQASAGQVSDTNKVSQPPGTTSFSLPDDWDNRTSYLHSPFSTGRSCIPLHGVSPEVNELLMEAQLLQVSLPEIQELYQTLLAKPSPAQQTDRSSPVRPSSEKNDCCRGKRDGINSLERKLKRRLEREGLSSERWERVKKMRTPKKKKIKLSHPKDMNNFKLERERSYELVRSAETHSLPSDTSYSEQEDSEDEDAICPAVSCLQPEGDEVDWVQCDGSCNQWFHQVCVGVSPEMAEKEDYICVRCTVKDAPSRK
Description: Assay Submitter (PI): Qin Yan, Ph.D. (Yale University) and Xiaodong Cheng, Ph.D. (MD Anderson) This project was funded as part of the NCI NEXT Program and Chemical Biology Consortium (CBC) The histone demethylases, KDM5A and KDM5B catalyze the demethylation of lysine 4 on histone H3 (H3K4me3/2). They are overexpressed in a variety of cancers and have been implicated in cancer cell growth, metastasis, drug resistance, and tumor growth. KDM5A is amplified and overexpressed in breast and gastric cancer; and is translocated in leukemia. While KDM5B is highly expressed in human mammary tumors and breast cancer cell lines, but not in normal adult breast tissue. Moreover, knockdown of KDM5B leads to upregulation of tumor suppressor genes, including BRCA1. The goal of this project is to employ qHTS to identify selective small molecule inhibitors of KDM5A/B demethylase activity to better understand the role of KDM5 in cancer and to develop novel therapies. We employed an FDH-coupled assay previously reported by Sakurai et al. to monitor in vitro KDM5 demethylase activity. Compounds showing dose response inhibition are re-acquired, validated, and tested for non-specific interference with the formaldehyde dehydrogenase (FDH) counterscreen. True inhibitors are validated using an AlphaLisa secondary screen, which employs an H3K4(me2-1)-specific antibody to monitor demethylation of a biotin-tagged H3K4(me3) peptide substrate. Inhibitors are profiled against KDM4A and KDM6A AlphaLisa counterscreens to determine level of demethylase specificity; and against the TruHits counterscreen to eliminate non-specific inhibitory activity on the AlphaLISA detection method. Selective inhibitors identified from the primary and secondary screening are tested in cells using immunofluorescence to monitor global H3K4 tri-methylation as a measure of KDM5A/B inhibition. Early Translation Branch (ETB) National Center for Advancing Translational Sciences (NCATS), Rockville, MD National Institute of Health (NIH), Bethesda, Maryland [1] Sakurai, M et al. A miniaturized screen for inhibitors of Jumonji histone demethylases. Mol Biosyst. 2010 Feb;6(2):357-64. doi: 10.1039/b912993f. Epub 2009 Oct 8.
Materials: 1536-well Black, solid bottom, medium binding assay plate is purchased from Greiner Bio-one. The enzymes (KDM5B) and substrate (H3K4me3/2) are provided by the principal investigators. The buffer for this assay is composed of 50mM HEPES at pH 7.5 with 0.01% Tween-20. FDH coupled Demethylase qHTS protocol: Three microliter enzyme mix (buffer + 200nM KDM5BDeltaAP final concentration) is dispensed into the assay plate using the BioRAPTR Flying Reagent Dispenser (FRD; […]). Compound (at various final concentration) and control solution is pin transferred to the assay plate using the Kalypsys 1536-pin tool apparatus. The assay plate is incubated for 10 min at room temperature followed by addition of 1uL substrate mix (buffer + 100uM ascorbic acid, 50uM ferrous ammonium sulfate, 12.5uM H3K4Me3, 25uM a-ketoglutarate, 0.25 mM NAD+, 0.25 U/mL formaldehyde dehydrogenase using the FRD yielding a total reaction volume of 4 uL. Initial fluorescence (Read1) is detected using the PerkinElmer ViewLux plate reader equipped with 340 nm excitation and 450 nm emission filters. The final fluorescence (Read2) signal is obtained after 30 min of room temperature incubation. Delta RFU is calculated (Read2 - Read1) and is used to generated dose response curves.
Also: nearly all actives have a fitted effect of over 70% in size.
For activity change, negative = inhibition in this document: 0% is about no effect.
Potency is read from the fitted curve at half-maximal effect.

Activity change, negative = inhibition, inactive:
Cc1ccc(C)c(-c2cc3c(=O)n(CCNC(=O)Cc4ccsc4)ccn3n2)c1 16.8%
Cc1nn(-c2nc3c(c(=O)n(CCN4CCCCC4)c(=O)n3C)n2C)c(C)c1C 15.4%
CC(C)(C)C(=O)N1CC[C@@H](CC(=O)O)[C@@H](CCN2CCN(c3cccc(C(F)(F)F)c3)CC2)C1 19%
Cc1cc2oc(=O)cc(CN3CCN(CCc4ccncc4)CC3)c2cc1C -2.75%
N#Cc1c(N)n[nH]c1CCCNc1ncnc2c1oc1ccccc12 -1.15%
Cn1c(=O)[nH]c(=O)c2c1nc(N1CCN(Cc3ccccc3Cl)CC1)n2Cc1ccc(F)cc1 5.2%
COc1ccc(-c2nc(CN3CCCC3c3nnc4ccccn34)co2)cc1 (stereo not given) 14.3%
Cc1ccc(S(=O)(=O)N2CCN(C)CC2)cc1C(=O)NC1CCCCC1 23.1%
Cc1ccc2c(CN3CCN(CCc4ccccn4)CC3)cc(=O)oc2c1 -23.1%
CCCCC(c1nnnn1CS(=O)(=O)c1ccc(C)cc1)N1CCC(C(N)=O)CC1 (stereo not given) 13.2%
O=C(Cc1ccc(F)cc1)NC1CCN(c2cc(-c3ccc(Cl)cc3)[nH]n2)CC1 -21.9%
N#CC(C#N)=C(Nc1ccc(Oc2ccccc2)cc1)C(F)(F)C(F)(F)F -11.9%
N#Cc1nc(C2CC2)oc1N1CCN(Cc2c(F)cccc2Cl)CC1 12.1%
O=C(CN1CCN(C(=O)c2ccc3ccccc3n2)CC1)NC1CC1 -9.84%
N[C@@H]1CC[C@H](C(=O)N2CCN(CCCOc3ccc(F)cc3)CC2)C1 -4.43%
Cc1ccc(S(=O)(=O)NC(=O)c2cccc(C)c2)cc1 -7.21%
CSc1ccccc1NC(=O)c1ccc(C)c(C)c1 16%
CN(CCc1ccccn1)C(=O)c1ccc(OC2CCN(CCc3ccccc3)CC2)cc1 -6.05%
COCCn1c(C)cnc1CC1CCN(C(=O)c2ccc(OC)cc2OC)CC1 34.2%
N#Cc1ccc(OCC(O)CNCCC2=CCCCC2)cc1 (stereo not given) 23.8%
CCOc1ccccc1C(=O)N1CCC(Oc2ncccc2C(=O)N(C)C)C1 (stereo not given) -1.4%
CCOc1ccc(CC(=O)NC2CCN(c3cc(-c4ccc(F)cc4)[nH]n3)CC2)cc1OCC 13.2%
O=C(CSc1nc2ccccc2s1)Nc1ccc2c(c1)CCC2 23.2%
CC(C)(C#N)C(=O)NCCc1ccc(OCc2ccccc2)cc1 18%
COCCn1c(C(=O)NCc2ccncc2)nc2ccccc2c1=O 11.4%
COc1ccc(C(=O)C(C)OC(=O)c2nn(C)c(=O)c3ccccc23)cc1 (stereo not given) 16.9%
COCCn1ccc2cc(C(=O)Nc3ccc4c(c3)C(=O)N3CCC[C@H]3C(=O)N4)ccc21 9.94%
CCOC(=O)COn1c(=O)c(-c2ccc(OCC)cc2)[n+]([O-])c2ccccc21 -7.54%
CCN(CC)S(=O)(=O)c1ccc(-c2csc(-c3cccc(OC)c3OC)n2)cc1 6.59%
Cc1cnc(CCNC(=O)Nc2ccccc2F)n1C1CCC1 -9.92%
COc1ccc(OC2CN(CC3CCCCC3)C2)cc1 27.3% [at 149 µM]
O=C1Nc2ccc(Br)cc2C(=O)N2CCN(C(=O)C3CCCCC3)C[C@H]12 -26.5% [at 86.2 µM]
COCCCNS(=O)(=O)c1cccc(S(=O)(=O)c2cccc(S(=O)(=O)NCCCOC)c2)c1 0.814%
Cn1cc(C(=O)N2CCN(C(=O)Cc3ccccc3)CC2)c2ccccc21 10.9%
Cc1nn(C)cc1CNC(=O)c1cc2nc(-c3ccc(Cl)s3)cc(C(F)(F)F)n2n1 33.1%
COc1ccc(OC)c2[nH]c(C(=O)NCC(=O)Nc3nc(C)cs3)cc12 29.2%
CCCS(=O)(=O)N1Cc2c(ncn2Cc2ccc(Cl)cc2)C[C@H]1C(=O)OC -11.5% [at 86.2 µM]
O=C(NCCc1nc2ccccc2[nH]1)c1ccc(N2CCCN(Cc3ccccc3)C2=O)cc1 2.86%
COc1ccc(CN2CCc3nc(C(=O)N4CCOCC4)oc3CC2)cc1OC 4.99% [at 86.2 µM]
C[C@]1(CO)[C@H]2Cc3sc(NC(=O)C4CCCCC4)nc3[C@@H](CC(=O)NCc3cccs3)[C@]2(C)CC[C@H]1O -19.3%
O=C(NC1CCCN(c2cc(-c3ccc(Cl)cc3)[nH]n2)C1)c1ccccc1F (stereo not given) -5.14%
O=c1oc2ccc(F)cc2cc1S(=O)(=O)N1CCCCCC1 8.94%
Cn1cc(CC(=O)N2CCCc3ncc(C(=O)NCCOc4ccccc4)cc32)c2ccccc21 -22.5%
O=c1oc2ccccc2cc1-c1nc(-c2ccc(F)cc2)no1 6.44%
Cc1nc(C)c(C(=O)C2=C(O)C(=O)N(CCN3CCOCC3)C2c2ccc(C(C)(C)C)cc2)s1 (stereo not given) -23%
O=C(NCC1CC1)c1ccc(F)cc1 17.1%
COc1ccccc1C(=O)NCCC(=O)N(C)Cc1cccnc1 15.8%
Cc1ccc(C(=O)N2CCN(c3oc(C4CC4)nc3C#N)CC2)c(C)c1 5.21%
Cn1c(SCC(=O)N2CCCC2)nnc1-c1ccc2c(c1)OCO2 23.9%
CC1(C)Cc2c(sc3c2c(=O)n(CCO)c(=O)n3CCc2ccccc2)CO1 5.34%
O=C(Cc1ccccc1Cl)N1CCN(c2ncnc3nc[nH]c23)CC1 4.8%
Cc1ccccc1-c1ccc(C(=O)NCCCn2ccnc2C(C)C)cn1 -17.6%
Cc1occc1C(=O)NC1CCCN(Cc2ccc(CC(C)C)cc2)C1 (stereo not given) 21.5%
O=C(O)CC1C(=O)NCCN1Cc1ccc(Cl)c(F)c1 (stereo not given) -18.6%
CCOc1ccc(CN(C)CC(O)COc2ccc(C)cc2C)cc1OC (stereo not given) -21.4%
O=C(COc1cccc(-n2cnnn2)c1)Nc1ccc(S(=O)(=O)N2CCOCC2)cc1 1.49%
N#C/C(=C\c1ccc(-c2cc(Cl)ccc2Cl)o1)c1nc2ccccc2[nH]1 13.2%
Cc1cc(Cl)cc(SCC(=O)O)c1Cl 12%
COc1ccc(-c2noc([C@@H]3CCCN3C(=O)CCCc3ccccc3)n2)cc1OC -13.2%

Potency, active:
O=C(O)Cn1ccc2cc(OCCc3cccc(-c4cccnc4)c3)cnc21 35.5 µM
Cc1ccc(CN2CCC(Oc3cnc4c(ccn4CCN[S+](C)(=O)[O-])c3)CC2)c(F)c1 31.6 µM
O[C@@H]1C[C@@H](c2nc(-c3ccc4c(c3)OCO4)no2)N(Cc2ccc(-c3ccccn3)cc2)C1 25.1 µM
O=C(NCCCn1ccnc1)c1ccc(-c2ncc3cnc(-c4cccc(F)c4)cn23)cc1 17.8 µM
COCCNc1ncccc1-c1noc([C@@H]2CCCN2Cc2ccc3c(c2)OCO3)n1 31.6 µM
COc1cccc(CNC(=O)N2CCCC3(C2)Nc2cccnc2NC3=NC2CCCC2)c1 (stereo not given) 28.2 µM
CC(C)(C)c1ccc(C(=O)Nc2nc3c(s2)C[C@@H]2[C@](C)(CO)[C@H](O)CC[C@@]2(C)[C@@H]3CC(=O)NCc2cccs2)cc1 14.1 µM
CC(C)CC(=O)N1CCCN(c2nnc3ccccn23)CC1 25.1 µM
Nc1nc(CCCNC(=O)C2NCCc3[nH]cnc32)cs1 (stereo not given) 25.1 µM
COc1ccc(NC(=O)C2(C)CN(C)Cc3ccc(Nc4cccc(OC)c4)nc32)cc1 (stereo not given) 14.1 µM
COC(=O)[C@@H]1Cc2c([nH]c3ccccc23)[C@H]2C[C@@H](NCCN3CCOCC3)C[C@@H](c3ccccc3F)N21 17.8 µM
